Bioassay records: PubChem, National Center for Advancing Translational Sciences (NCATS)
Vaccinia mCherry: qHTS for Stage-Specific Inhibitors of Vaccinia Orthopoxvirus: mCherry Reporter Primary qHTS; Vaccinia virus mCherry reporter infection, fluorescence; Potency, µM (series often up to 36.5 µM), for inactives: top-dose activity change, negative = inhibition, actives largely listed as inhibitors; 310,000 tested, 0.63% active; calls by dose curve; tested in A549 cells; note: potency is the fitted concentration of half-maximal effect; % is set by controls: 0 for no effect and ±100 for the full control effect; nearly all actives have a fitted effect of over 35% in size
Cycloheximide cs: Cycloheximide Counterscreen for Small Molecule Inhibitors of Shiga Toxin | cell reporter, cycloheximide protein synthesis inhibition counterscreen | max response, % | 300,000 tested, 12% active; in the data active = max response mostly above about 13%, no sharp cut-off; inactive = mostly below about 14%; note: read at 38.3 µM for the half of the compounds with a filed dose; 0% is about no effect
VACV Venus inh: qHTS for Stage-Specific Inhibitors of Vaccinia Orthopoxvirus: Venus Reporter Primary qHTS | Vaccinia virus Venus reporter expression, fluorescence | 330,000 tested, 0.46% active | Potency, µM (top dose mostly 36.5 µM), for inactives: top-dose activity change, negative = inhibition, usual class: inhibitors; calls by dose curve; tested in A549 cells; note: potency is the fitted concentration of half-maximal effect; % is set by controls: 0 for no effect and ±100 for the full control effect; nearly all actives have a fitted effect of over 30% in size
Shiga toxin inh: A qHTS for Small Molecule Inhibitors of Shiga Toxin | inhibition, % at 38.7 µM | AID 2315, 2010 | Vero cells, Shiga toxin protein synthesis inhibition reporter | 290,000 tested, 9.2% active; in the data active = inhibition mostly above about 28%, no sharp cut-off; inactive = mostly below about 43%; note: 0% is about no effect
Marburg entry inh: qHTS for inhibitors of binding or entry into cells for Marburg Virus. Marburg virus pseudotyped entry inhibition, cell reporter. Potency, µM (doses to about 37.8 µM), for inactives: at the highest dose activity change, negative = inhibition, most hits filed as inhibitors. 300,000 tested, 1.8% active. AID 540276, 2011; calls by dose curve; tested in HEK293 cells; note: potency is the fitted concentration of half-maximal effect; % is set by controls: 0 for no effect and ±100 for the full control effect
Lassa entry inh: qHTS for Inhibitors of binding or entry into cells for Lassa Virus; Potency, µM (series often up to 37.9 µM), for inactives: at the top dose activity change, negative = inhibition, usual class: inhibitors; Lassa virus pseudotype entry inhibition, cell reporter; AID 540256, 2011; 300,000 tested, 1.2% active; calls by dose curve; tested in HEK293 cells; note: potency is the fitted concentration of half-maximal effect; % is set by controls: 0 for no effect and ±100 for the full control effect; nearly all actives have a fitted effect of over 50% in size
* = called active by the depositor; i = inactive; u = inconclusive; x = not tested or not shown; + = active, no number; [ ] = another dose, or the depositor's remark. The sample as a whole holds a higher share of hits than the screen did.

SMILES | Vaccinia mCherry | Cycloheximide cs | VACV Venus inh | Shiga toxin inh | Marburg entry inh | Lassa entry inh
CC(=O)c1cc(NC(=O)c2ccc(C)cc2)c(=O)oc1/C=C/N(C)C | x | 48* | -12% | 52* | 9% | u
O=C(Nc1ccc(C(=O)NN2C(=O)c3ccccc3C2=O)cc1)c1ccccc1 | u | -4 | -18% | -4 | x | x
C=CCn1c(C)cc(C2=NNC(=NC(C)(C)C)SC2)c1C | -18% | 1 | -25% | 7 | u | u
CCCCN1C(=O)/C(=C/C=C2\SCCN2C)SC1=S | 2% | 33* | 34% | 67* | -20%[46.1 µM] | 1%
CCc1ccc(-c2nc(SCC(=O)NCC3CCCO3)c(-c3ccc(F)cc3)[nH]2)cc1 (stereo not drawn) | -21% | x | -16% | x | -13%[46.1 µM] | -14%[46.1 µM]
N/C(=N\OC(=O)c1cc([N+](=O)[O-])ccc1Cl)c1cccnc1 | i | -2 | -6% | 21 | u | u
Cc1ccc(CNC(=O)c2oc3ccc(S(=O)(=O)N4CCCC(C)C4)cc3c2C)cc1 (stereo not drawn) | -14% | x | -24% | x | u | u
CCc1ccccc1NC(=O)C1CCN(C2=NS(=O)(=O)C(c3ccc(C)c(C)c3)=C2C)CC1 | -15% | x | -15% | x | x | -3%[46.1 µM]
CCOC(=O)N1CCN(C(=O)c2cc3c(s2)-c2ccccc2OC3)CC1 | -2% | 8 | -18% | 14 | x | x
O=C(Nc1ccc(F)cc1)C1CCCN(c2cnccn2)C1 (stereo not drawn) | x | -3 | x | 10 | x | x
Cc1cc(-c2cc(C(=O)Nc3ccccc3)on2)nc(NCC2CC2)n1 | -21% | x | -21% | x | x | x
CCOc1ccc(-c2cc(C(=O)N3CCN(C)CC3)c3ccccc3n2)cc1 | -8% | 38* | -3% | 50* | u | -29%
Cc1cc(=O)n2c(nc3ccccc32)[nH]1 | x | -3 | x | 12 | u | 22%
Cc1oc(-c2cccc(NC(=O)c3ccccn3)c2)nc1CNC(=O)C#Cc1ccccc1 | -3% | x | -16% | x | x | x
O=C1CCc2cc(S(=O)(=O)NCCc3ccc(Cl)cc3)cc3c2N1CC3 | i | x | -7% | x | 19% | 8%
Cc1ccc(O)c(NC(=O)c2noc3c2CCc2ccccc2-3)c1 | u | 43* | -3% | 87* | u | 10%[46.1 µM]
Cc1ccccc1OCC(=O)NCC(=O)OCc1cccc2ccccc12 | 32% | x | -10% | x | x | x
CC(c1ccon1)N(C)C(=O)c1cnn(-c2ncc3c(n2)-c2ccccc2CC3)c1C1CC1 (stereo not drawn) | -20% | x | -23% | x | x | x
N#CC(CO)(Cc1ccc(OC(F)F)cc1)c1nc2ccccc2[nH]1 (stereo not drawn) | 17% | 23* | -10% | 40* | u | 25%
O=C(Nc1ccccc1C(F)(F)F)c1cc2ccccc2o1 | x | 32* | x | x | x | x
O=C(Nc1ccc2c(c1)OCO2)Oc1ccccc1 | x | 38* | x | 76* | 3% | -12%
C=CCOn1c(=O)c(-c2ccc(F)cc2)[n+]([O-])c2ccccc21 | x | -1 | x | 7 | x | x
CCOC(=O)c1sc(=N)n(-c2ccc(OC)cc2)c1C | -3% | 28* | -20% | 102 | 14% | u
CN1CCN(CCC(=O)N/N=C/c2ccccn2)CC1 | -19% | 0 | -1% | -4 | 25%[46.1 µM] | -3%[46.1 µM]
CC(=NNC(=S)Nc1cccc(Cl)c1)c1ccccn1 | 2.8µM* | x | u | x | 0.2µM* | 1.1µM*
SMILES | Vaccinia mCherry | Cycloheximide cs | VACV Venus inh | Shiga toxin inh | Marburg entry inh | Lassa entry inh
CCOc1cccc(Nc2ccc([N+](=O)[O-])cn2)c1 | -10% | 29* | 1% | x | -12%[46.1 µM] | -3%[46.1 µM]
CCOc1ccc(-c2nnc(-c3cccs3)o2)cc1OCC | x | 24* | x | 58* | 6% | -10%
CCN1CCN(S(=O)(=O)c2c(C)cc(C)cc2C)CC1 | x | 4 | x | -9 | x | x
CN1CCC(N2CCN(C3CN(Cc4cn(Cc5cccc(C(F)(F)F)c5)nn4)S(=O)(=O)C3)CC2)CC1 (stereo not drawn) | 0% | x | 1% | x | x | x
Cc1c(Cl)cccc1NC(=S)NC(=O)c1cncc(Br)c1 | i | x | -10% | x | -5%[46.1 µM] | 3.2µM*
Cc1nc2c(C(=O)N3CCCCC3)cnn2c(C)c1Cc1ccccc1F | x | 71* | x | 157* | -3% | -8%
O=C1C(c2ccnc3ccccc23)=C(O)c2ccccc21 | x | 47* | -4% | + | u | 2.8µM*
CCOC(=O)N1CCN(C(=O)c2cc3c(=O)n4ccccc4nc3s2)CC1 | -18% | -2 | -6% | 6 | 2% | 9%
CCc1ccccc1N(C)C(=O)c1cn(CC(C)C)c(=O)c2cc(OC)c(OC)cc12 | -19% | x | -9% | x | u | u
